# Measured values taken from the supplement of paper PMC6555819.
# Assays:
# Test in all cases: PBM binding z-score (relative to random genomic background probes); higher = stronger binding; sequences stand for … in GC…GCGATTGACAGCGTAGAATGAAGG
# [1] = tested on: FXR:RXRa (NR concentration 270 nM, RXRa partner concentration 90 nM)
# Procedure, shortened: (§1)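 Custom Agilent 4×180K protein-binding microarrays carried double-stranded probes, each with a 34-nt variable region. These regions held direct-repeat seeds, single-nucleotide variants, half-site ablations and random human genomic background sequences. Ligand-free nuclear receptor dimers were incubated on the arrays for 1 h, antibodies against each partner (one per run) detected binding, and scanned fluorescence was regression-normalized. Binding z-scores take the random background probes as reference.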
# [2] = tested on: LXRa:RXRa (NR concentration 270 nM, RXRa partner concentration 90 nM)
# Procedure, shortened: as §1
# [3] = tested on: LXRa homodimer (NR concentration 270 nM)
# Procedure, shortened: as §1
# [4] = tested on: LXRb:RXRa (NR concentration 270 nM, RXRa partner concentration 90 nM)
# Procedure, shortened: as §1
# [5] = tested on: LXRb homodimer (NR concentration 270 nM)
# Procedure, shortened: as §1
# [6] = tested on: PPARa:RXRa (NR concentration 270 nM, RXRa partner concentration 90 nM)
# Procedure, shortened: as §1
# [7] = tested on: PPARg:RXRa (NR concentration 180 nM, RXRa partner concentration 90 nM)
# Procedure, shortened: as §1
# [8] = tested on: PPARg:RXRa 270nM:90nM, anti-RXR (NR concentration 270 nM, RXRa partner concentration 90 nM)
# Procedure, shortened: as §1
# [9] = tested on: PPARg:RXRa 30nM:10nM, anti-RXR (NR concentration 30 nM, RXRa partner concentration 10 nM)
# Procedure, shortened: as §1
# [10] = tested on: PPARg:RXRa 90nM:30nM, anti-RXR (NR concentration 90 nM, RXRa partner concentration 30 nM)
# Procedure, shortened: as §1
# [11] = tested on: PPARg:RXRa DBDmut IVT, anti-RXR (DBD mutation: RXRa K156A/R161A, NR concentration 270 nM, RXRa partner concentration 90 nM)
# Procedure, shortened: as §1
# [12] = tested on: PPARg:RXRa IVT, anti-PPARg (NR concentration 270 nM, RXRa partner concentration 90 nM)
# Procedure, shortened: as §1
# [13] = tested on: PPARg DBDmut:RXRa IVT, anti-PPARg (DBD mutation: PPARg1 K132A/R137A, NR concentration 270 nM, RXRa partner concentration 90 nM)
# Procedure, shortened: as §1
# [14] = tested on: PPARg DBDmut IVT, anti-PPARg (DBD mutation: PPARg1 K132A/R137A, NR concentration 270 nM)
# Procedure, shortened: as §1
# [15] = tested on: PPARg homodimer (NR concentration 180 nM)
# Procedure, shortened: as §1
# [16] = tested on: PXR:RXRa (NR concentration 270 nM, RXRa partner concentration 90 nM)
# Procedure, shortened: as §1
# [17] = tested on: PXR homodimer (NR concentration 270 nM)
# Procedure, shortened: as §1
# [18] = tested on: RARa:RXR (NR concentration 270 nM, RXRa partner concentration 90 nM)
# Procedure, shortened: as §1
# [19] = tested on: RARa homodimer (NR concentration 270 nM)
# Procedure, shortened: as §1
# [20] = tested on: RARb:RXRa (NR concentration 270 nM, RXRa partner concentration 90 nM)
# Procedure, shortened: as §1
Sequence,PBM binding z-score [1],PBM binding z-score [2],PBM binding z-score [3],PBM binding z-score [4],PBM binding z-score [5],PBM binding z-score [6],PBM binding z-score [7],PBM binding z-score [8],PBM binding z-score [9],PBM binding z-score [10],PBM binding z-score [11],PBM binding z-score [12],PBM binding z-score [13],PBM binding z-score [14],PBM binding z-score [15],PBM binding z-score [16],PBM binding z-score [17],PBM binding z-score [18],PBM binding z-score [19],PBM binding z-score [20]
ACAGACAGGTGATCAAGGTAACTCAGGCTATCAT,0.0446,-0.068,-0.091,-0.153,-0.411,-0.038,0.479,-0.0434,-0.141,-0.12,0.0346,0.406,-0.281,0.238,0.161,-0.179,0.0426,0.35,0.298,0.165
CGAACTAGGTCATCCAGAACAGTGAATACATTGA,4.08,2.69,0.739,2.14,0.118,4.64,7.99,6.91,4.38,6.42,8.45,8.49,6.73,4.45,3.59,1.48,0.368,2.32,0.855,3.83
CCTCGGGGGACAGAAGGTCAGAGCTGTCCGCTTT,2.39,3.78,0.464,3.58,2.95,3.5,0.517,2.66,0.439,1.51,0.436,1.38,1.67,-0.683,1.59,2.99,0.0976,3.08,-0.112,3.34
GTACCACGGTGAATAGGTCGTTGATGAGTAGGCG,-0.0112,-0.00221,-0.237,-0.365,-0.842,0.664,0.525,0.597,-0.227,0.557,-0.0107,0.889,-0.572,-0.695,0.25,0.0182,-0.47,0.233,-0.371,0.587
ACTAGTTGGTCCGCTGAGGTCACACACAATTCGG,2.59,2.61,1.91,3.24,0.456,3.57,1.38,1.99,0.517,1.36,0.592,1.67,0.377,-0.126,2.76,4.69,2.24,4.51,0.677,2.97
AATACAGGGTCACTAGGCCGGAGTAGGTACGAAT,5.72,5.1,0.78,3.77,1.05,5.36,6.6,6.03,2.5,4.78,3.1,5.05,0.885,0.938,1.34,2.98,0.306,3.81,-0.208,3.97
CGAACTAGGTCAAAGGTCAAAGTCGAGCCAACCA,8.28,7.41,5.37,7.03,2.53,7.47,14.1,11.4,14.7,14,8.51,9.23,5.13,3.23,6.9,7.09,2.03,8.93,3.32,5.51
CCTACTGGGCCAAAGGTCATTTATTCCAATGCTC,4.91,5.02,5.54,5.19,1.7,6.68,12.4,10.4,11,11.5,5.13,6.94,0.54,0.179,5.03,5.54,1.8,6.34,2.22,4.25
TGTTGTAGATCAAGCAGGTTAAGAAAGCCTGAGT,-0.212,-0.245,-0.47,-0.0172,-0.215,0.282,-0.51,-0.0645,-0.0716,-0.0785,-0.275,0.329,0.0224,-0.646,-0.211,0.13,0.0391,0.16,0.163,-0.116
ATCTCTAGGTAACGAGTTCAGTGAAAGAGAGGAC,0.481,0.764,0.708,0.738,0.449,2.04,1.69,1.73,0.509,1.26,4.09,3.44,0.909,0.668,0.806,2.31,2.89,0.857,0.668,1.35
CGTCAAAGTTCAACTAAGGTAAGGTAAAGCACGC,7.07,6.11,4.02,3.87,1.73,5.14,5.27,5.34,2.26,4.31,0.313,2.23,0.694,0.769,2.56,5.25,3.24,4.42,1.63,5.2
TCTGCTAGGTCAGTTGGTCAGCCAACGAGCTGCC,0.772,0.762,-0.677,0.196,-0.0137,1.52,0.643,1.9,1.52,1.51,2.34,2.92,2.07,0.334,0.252,0.152,-0.764,0.399,-1.63,3.3
CAAACTAGGTCACAGAGGCCAAAGTCCGTGCGTA,4.93,3.79,1.02,2.66,0.0915,5.36,8.81,7.33,5.35,7.09,8.22,8.69,7.35,2.65,3.4,3.51,2.61,3.27,0.794,4.23
TAGCCTAGGTCATGCGGGCCAGTATCGTGTCGGC,3.99,3.03,0.667,1.41,-0.226,3.06,1.67,2.29,0.00483,1.36,1.85,2.82,-0.0878,-0.59,0.211,1.41,-0.532,2,-0.99,3.49
TTACCAAGGTGAGCAGAGGTCGTTGATCCAACTC,1.14,1.86,-0.283,1.37,-0.627,2.38,2.17,2.89,0.857,2.68,0.947,2.49,-0.426,-0.173,0.497,4.23,-0.112,2.23,-0.99,1.99
TCATATAGGTAAAAGGTGAAATTCGGTGTGGTAA,2.42,1.99,0.471,2.11,0.332,5.49,8.93,8.13,8.19,8.89,5.31,5.24,2.68,1.94,2.68,1.62,1.11,2.81,1.72,1.89
TCAAGCAGGCCAGAGGGTCACTCAAGAGGTACGG,1.15,0.997,-0.238,1.22,-1,2.59,1.67,2.69,2.51,2.67,1.38,0.884,-1.19,-1.55,0.379,1.65,-0.357,2.52,-0.42,2.51
TCTTGTAGATCAGCAGATTAAGAAAGCTGGCCAA,-0.0778,-0.0855,-0.478,-0.134,-0.494,0.385,-0.628,0.95,2.75,1.92,1.64,-0.0378,-0.256,0.452,-0.374,-0.148,-0.568,-0.157,0.205,-0.229
TTACCCAGGTGAGCTGAGGTCGTTGATCCAACTC,1.83,0.726,-0.313,0.515,-1.12,1.35,0.177,0.382,-0.172,0.184,0.846,1.89,-1.04,-0.726,0.267,4.2,0.439,1.55,-1.01,1.1
ACTAGCAGGTCAAGTTTGGGTCACTCAAACAAAG,5.89,4.79,1.41,3.88,1.28,4.83,4.43,4.76,1.27,3.41,4.12,4.73,0.847,0.843,3.76,4.22,0.228,5.89,0.164,4.61
AGTCAAAGTTCAGGACGAAGTAACGTAAAGCACG,3.85,3.49,0.943,1.68,0.274,3.3,4.78,4.86,1.78,3.86,-0.478,1.38,0.781,0.688,1.46,2.02,0.921,1.93,1.14,4.2
AGAATGAGGTTACCAAAGATCAGGAAAACGCTTG,1.7,6.01,-0.322,3.66,-0.00832,3.51,2.7,2.54,0.962,2.01,4.01,3.35,0.931,0.626,0.925,1.57,-0.0296,2.1,0.339,1.95
GCTGCTAGGCCAACTGATGGTCAGCTAAAGCTCG,-0.828,-0.78,-0.908,-1.3,-1.01,-1.2,-0.468,-0.849,-1.22,-1.14,1.28,-0.0931,-1.27,-1.3,-0.811,-0.987,-0.793,-0.653,-1.39,0.829
CCTACTGGGCCATCAGATCATTGATATCAACGTT,-0.345,-0.391,-0.0851,-0.263,-0.349,0.662,1.01,1.49,0.163,1.28,4.57,3.97,0.261,0.0377,-0.139,-0.487,-0.238,-0.391,0.289,0.228
TCTTCTAGATCAATAGAGGTTAAGAAAGTGCGCT,0.907,3.4,0.664,1.92,0.831,1.9,0.156,2,3.32,2.76,2.16,1.48,1.87,0.999,0.764,3.02,0.423,1.8,0.413,0.98
TTACCAAGGTGAGCTGAGCTCGTTGATCCAACTC,-0.195,-0.544,-0.993,-0.67,-1.3,0.11,-0.393,-0.0625,-0.293,-0.268,0.946,1.2,0.0399,0.147,-0.967,-0.427,-0.854,0.0745,-1.22,0.907
TCTCGGTGGACACGAAAGGTCAGAGCTCGACATC,2.46,3.58,2.21,3.1,-0.0844,3.69,1.16,2.93,2.55,2.78,1.22,1.82,-0.273,-0.543,3.39,3.87,0.441,4.59,-0.0957,3.86
CCTTAAGGGTCAAGGTTATAGCACGGGTGGTACG,7.56,5.38,1.06,4.67,0.683,5.86,5.81,5.97,2.96,4.78,2.34,3.94,0.0433,0.353,2.23,4.37,0.453,5.62,1.31,5.4
GCTAGCACGCCATTTGGGTCACTCAATGACGGGC,-0.103,-0.15,-0.585,-0.179,-1.07,1.13,0.747,0.379,-0.294,0.152,0.446,1.27,-1.77,-1.29,-0.0391,0.0907,-0.533,0.592,-0.962,0.997
